# Reference: PubChem BioAssay (EPA / NIEHS)
# Results filed as inconclusive are left out. The source made the active and inactive calls. The calls were made as follows, unless noted: active = hit-call score of the fitted dose curve at least 0.9, where 1 is the maximum; inconclusive = response in the unintended direction; inactive = score below 0.9.
# What was measured:
# [1] = TOX21_p53_BLA_p2_viability: Viability Assessment in the Tox21 HCT-116 p53 Agonism Beta-lactamase Assay, Phase 2 (AID 2283591);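 also: compound exposure lasted 16 h at 37 °C; actives lower the ATP signal meaning cytotoxicity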
# How it was run: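 Cytotoxicity readout: CellTiter-Glo ATP luminescence, 30 min at room temperature, after the beta-lactamase read. Cells were HCT116 exposed 16 h at 37C to compounds pin-transferred at 217-fold dilution from DMSO stocks.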
# [2] = molecular target: Cellular tumor antigen p53 (Homo sapiens) (UniProt P04637); test: TOX21_p53_BLA_p2_ratio: Tox21 HCT-116 p53 Agonism Beta-lactamase Assay, Ratio, Phase 2 (AID 2283592)
# Cellular tumor antigen p53 (Homo sapiens), sequence (P04637 whole entry, looked up): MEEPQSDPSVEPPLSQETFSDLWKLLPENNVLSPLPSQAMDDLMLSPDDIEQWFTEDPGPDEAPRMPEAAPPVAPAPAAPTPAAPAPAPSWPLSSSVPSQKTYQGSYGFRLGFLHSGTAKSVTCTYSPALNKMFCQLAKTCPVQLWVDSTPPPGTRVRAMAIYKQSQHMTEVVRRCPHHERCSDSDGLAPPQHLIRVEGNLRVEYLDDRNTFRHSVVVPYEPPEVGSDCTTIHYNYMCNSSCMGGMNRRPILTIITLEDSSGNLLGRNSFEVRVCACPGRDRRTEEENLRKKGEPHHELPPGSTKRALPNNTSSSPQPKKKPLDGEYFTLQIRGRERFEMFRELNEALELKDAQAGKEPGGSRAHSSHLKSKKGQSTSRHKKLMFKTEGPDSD
# How it was run: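 DMSO-normalized, positive-direction endpoint derived from the 460 nm/530 nm FRET ratio in HCT116 p53 beta-lactamase reporter cells exposed 16 h at 37C and loaded with CCF4-AM for 2 h.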
# [3] = TOX21_p53_BLA_p3_viability: Viability Assessment in the Tox21 HCT-116 p53 Agonism Beta-lactamase Assay, Phase 3 (AID 2283593);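 also: cells exposed to compound for 16 h before reading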
# How it was run: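 Cellular ATP was quantified by CellTiter-Glo luminescence, read after 30 min at room temperature. Beforehand, HCT116 cells (4000/well) received compound 5 h post-seeding, 217-fold diluted from DMSO, then incubated 16 h at 37C.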
# [4] = molecular target: Cellular tumor antigen p53 (Homo sapiens) (UniProt P04637); test: TOX21_p53_BLA_p3_ratio: Tox21 HCT-116 p53 Agonism Beta-lactamase Assay, Ratio, Phase 3 (AID 2283596)
# How it was run: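 Cells were seeded at 4000/well, rested 5 h at 37C, then dosed with DMSO compound solutions (217-fold dilution) for 16 h. CCF4-AM substrate was loaded for 2 h at room temperature, and the 460/530 nm emission ratio was fitted for gain of signal versus DMSO.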
# [5] = molecular target: Cellular tumor antigen p53 (Homo sapiens) (UniProt P04637); test: TOX21_p53_BLA_p5_ratio: Tox21 HCT-116 p53 Agonism Beta-lactamase Assay, Ratio, Phase 5 (AID 2283599)
# How it was run: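 Beta-lactamase reporter ratio (blue 460 nm over green 530 nm, 405 nm excitation) after 2 h CCF4-AM loading, in HCT-116 cells exposed 16 h at 37 C to compounds pinned at 217-fold dilution. Increases relative to DMSO baseline scored.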
# [6] = molecular target: Cellular tumor antigen p53 (Homo sapiens) (UniProt P04637); test: TOX21_p53_BLA_p4_ratio: Tox21 HCT-116 p53 Agonism Beta-lactamase Assay, Ratio, Phase 4 (AID 2283601)
# How it was run: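 Signal is the blue/green (460nm/530nm) ratio of cleaved versus uncleaved CCF4-AM substrate, read after 2 h substrate loading. Cells were HCT116 carrying the p53-responsive beta-lactamase reporter, dosed 16 h at 37C, 5% CO2; CellTiter-Glo measured in parallel.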
# [7] = TOX21_p53_BLA_p5_viability: Viability Assessment in the Tox21 HCT-116 p53 Agonism Beta-lactamase Assay, Phase 5 (AID 2283600)
# How it was run: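 Here cell health was gauged by ATP levels in wells holding 4000 cells, each treated 16 h with DMSO-delivered compounds at 217-fold dilution; reduced luminescence marked toxicity.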
# [8] = CCTE_Harrill_HTTr_Viability_MCF7: CCTE's 6-hour Cell Viability Assessment for the High-Throughput Transcriptomics (HTTr) Platform, in MCF-7 cells cultured in DMEM + 10% fetal bovine serum, Harrill Lab (AID 2284010; active = hit-call score of the fitted dose curve at least 0.9, where 1 is the maximum; inactive = score below 0.9)
# How it was run: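 Read-out is propidium iodide gain of signal by high-content imaging, reflecting membrane integrity loss. Measurements are taken 6 h after dosing, eight concentrations per chemical, with DMSO serving as baseline for bidirectional curve fitting.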
# [9] = CCTE_Harrill_HTTr_CellCount_MCF7: CCTE's Cell Proliferation Assessment for the High-Throughput Transcriptomics (HTTr) Platform, Harrill Lab (AID 2284012);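 also: cells exposed to compound for six hours; intended direction is loss of nuclei count meaning fewer cells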
# How it was run: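 Cell count served as viability reporter: loss of Hoechst-stained nuclei, counted by high content imaging, marks decreased growth or survival. Exposure was 6 h in MCF-7 cells across eight concentrations, with DMSO as baseline.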
# [10] = ACEA_ER_AUC_viability: ACEA Biosciences xCELLigence Real-Time Cell Analysis on Estrogen Receptor Agonism for Viability (AID 2283782);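 also: hit means loss of impedance signal meaning reduced cell growth or viability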
# How it was run: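 Viability endpoint: reduced impedance area under the curve relative to DMSO, recorded by real-time electrode sensing over ~80 h of continuous exposure. Duplicate plates of T47D in hormone-depleted medium; eight concentrations, 1:4 dilutions, 100 uM maximum.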
compound,measurement,setting,value
CCC1(CO)COCOC1,outcome,[1],inactive
same,outcome,[2],inactive
same,outcome,[3],inactive
same,outcome,[4],inactive
same,outcome,[5],inactive
same,outcome,[6],inactive
O=C(OOC(=O)c1ccccc1)c1ccccc1,outcome,[1],inactive
same,outcome,[2],inactive
same,outcome,[3],inactive
same,outcome,[4],inactive
same,outcome,[5],inactive
same,outcome,[7],inactive
same,outcome,[6],inactive
same,outcome,[8],inactive
same,outcome,[9],inactive
N=C(N)n1cccn1,outcome,[1],inactive
same,outcome,[2],inactive
same,outcome,[3],inactive
same,outcome,[4],inactive
same,outcome,[5],inactive
same,outcome,[7],inactive
same,outcome,[6],inactive
Cc1ccc([N+](=O)[O-])c(N)c1,outcome,[1],inactive
same,outcome,[2],inactive
same,outcome,[3],inactive
same,outcome,[4],inactive
same,outcome,[5],inactive
same,outcome,[6],inactive
C=CC(C)(O)CC/C=C(\C)CCC=C(C)C (stereo not given),outcome,[1],inactive
same,outcome,[2],inactive
same,outcome,[3],inactive
same,outcome,[4],inactive
same,outcome,[5],inactive
same,outcome,[7],inactive
same,outcome,[6],inactive
CCCCCCCC/C=C/CCCOC(C)=O,outcome,[1],inactive
same,outcome,[2],inactive
same,outcome,[3],inactive
same,outcome,[4],inactive
same,outcome,[5],inactive
same,outcome,[7],inactive
same,outcome,[6],inactive
same,outcome,[10],inactive
CC1CN(c2ccccc2)NC1=O (stereo not given),outcome,[1],inactive
same,outcome,[2],inactive
same,outcome,[3],inactive
same,outcome,[4],inactive
same,outcome,[5],inactive
same,outcome,[7],inactive
same,outcome,[6],inactive
FC(F)(F)C(Cl)Br (stereo not given),outcome,[1],inactive
same,outcome,[2],inactive
same,outcome,[3],inactive
same,outcome,[4],inactive
same,outcome,[5],inactive
same,outcome,[6],inactive
C=C1c2cccc(O)c2C(O)=C2C(=O)[C@]3(O)C(O)=C(C(N)=O)C(=O)[C@@H](N(C)C)[C@@H]3[C@@H](O)[C@H]12,outcome,[1],inactive
same,outcome,[2],inactive
same,outcome,[3],inactive
same,outcome,[4],inactive
same,outcome,[5],inactive
same,outcome,[7],inactive
same,outcome,[6],inactive
Nc1nc2ccc(OC(F)(F)F)cc2s1,outcome,[1],inactive
same,AC50,[2],7.3 µM (active)
same,outcome,[3],inactive
same,AC50,[4],7.29 µM (active)
same,AC50,[5],23.9 µM (active)
same,AC50,[6],11.3 µM (active)
COC(=O)N/N=C/c1c[n+]([O-])c2ccccc2[n+]1[O-],outcome,[1],inactive
same,outcome,[2],inactive
same,outcome,[3],inactive
same,outcome,[4],inactive
same,outcome,[5],inactive
same,outcome,[6],inactive
C=C(C)c1ccccc1,outcome,[1],inactive
same,outcome,[2],inactive
same,outcome,[3],inactive
same,outcome,[4],inactive
same,outcome,[5],inactive
same,outcome,[7],inactive
same,outcome,[6],inactive
NCCC(O)(P(=O)(O)O)P(=O)(O)O,outcome,[1],inactive
same,outcome,[2],inactive
same,outcome,[3],inactive
same,outcome,[4],inactive
same,outcome,[5],inactive
same,outcome,[6],inactive
Cc1ncc([N+](=O)[O-])n1CC(C)O (stereo not given),outcome,[1],inactive
same,outcome,[2],inactive
same,outcome,[3],inactive
same,outcome,[4],inactive
same,outcome,[5],inactive
same,outcome,[7],inactive
same,outcome,[6],inactive
C[C@H](/C=C/[C@H](C)C(C)(C)O)[C@H]1CC[C@H]2/C(=C/C=C3C[C@@H](O)C[C@H](O)C3)CCC[C@]12C,outcome,[1],inactive
same,outcome,[2],inactive
same,AC50,[3],30 µM (active)
same,outcome,[4],inactive
same,outcome,[7],inactive
O=C(O)CCC(=O)OC[C@@H](NC(=O)C(Cl)Cl)[C@H](O)c1ccc([N+](=O)[O-])cc1,outcome,[1],inactive
same,outcome,[2],inactive
same,outcome,[3],inactive
same,outcome,[4],inactive
same,outcome,[7],inactive
